According to the supplement of paper PMC6555819:

What was measured:
Assay in all cases: PBM binding z-score (relative to random genomic background probes); higher = stronger binding; sequences stand for … in GC…GCGATTGACAGCGTAGAATGAAGG
[1] = test system: FXR:RXRa (NR concentration 270 nM, RXRa partner concentration 90 nM)
Procedure, shortened: (§1)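 Regression normalization was applied to scanned fluorescence from custom Agilent 4×180K protein-binding microarrays. Before scanning, arrays were incubated 1 h with ligand-free nuclear receptor dimers, and binding was detected with antibodies against each partner (one per run). Binding z-scores use the random background probes as reference.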

[2] = test system: LXRa:RXRa (NR concentration 270 nM, RXRa partner concentration 90 nM)
Procedure, shortened: as §1

[3] = test system: LXRa homodimer (NR concentration 270 nM)
Procedure, shortened: as §1

[4] = test system: LXRb:RXRa (NR concentration 270 nM, RXRa partner concentration 90 nM)
Procedure, shortened: as §1

[5] = test system: LXRb homodimer (NR concentration 270 nM)
Procedure, shortened: as §1

[6] = test system: PPARa:RXRa (NR concentration 270 nM, RXRa partner concentration 90 nM)
Procedure, shortened: as §1

[7] = test system: PPARg:RXRa (NR concentration 180 nM, RXRa partner concentration 90 nM)
Procedure, shortened: as §1

[8] = test system: PPARg:RXRa 270nM:90nM, anti-RXR (NR concentration 270 nM, RXRa partner concentration 90 nM)
Procedure, shortened: as §1

[9] = test system: PPARg:RXRa 30nM:10nM, anti-RXR (NR concentration 30 nM, RXRa partner concentration 10 nM)
Procedure, shortened: as §1

[10] = test system: PPARg:RXRa 90nM:30nM, anti-RXR (NR concentration 90 nM, RXRa partner concentration 30 nM)
Procedure, shortened: as §1

[11] = test system: PPARg:RXRa DBDmut IVT, anti-RXR (DBD mutation: RXRa K156A/R161A, NR concentration 270 nM, RXRa partner concentration 90 nM)
Procedure, shortened: as §1

[12] = test system: PPARg:RXRa IVT, anti-PPARg (NR concentration 270 nM, RXRa partner concentration 90 nM)
Procedure, shortened: as §1

[13] = test system: PPARg DBDmut IVT, anti-PPARg (DBD mutation: PPARg1 K132A/R137A, NR concentration 270 nM)
Procedure, shortened: as §1

[14] = test system: PPARg homodimer (NR concentration 180 nM)
Procedure, shortened: as §1

[15] = test system: PXR:RXRa (NR concentration 270 nM, RXRa partner concentration 90 nM)
Procedure, shortened: as §1

[16] = test system: PXR homodimer (NR concentration 270 nM)
Procedure, shortened: as §1

[17] = test system: RARa:RXR (NR concentration 270 nM, RXRa partner concentration 90 nM)
Procedure, shortened: as §1

[18] = test system: RARa homodimer (NR concentration 270 nM)
Procedure, shortened: as §1

[19] = test system: RARb:RXRa (NR concentration 270 nM, RXRa partner concentration 90 nM)
Procedure, shortened: as §1

Sequence | PBM binding z-score [1] | PBM binding z-score [2] | PBM binding z-score [3] | PBM binding z-score [4] | PBM binding z-score [5] | PBM binding z-score [6] | PBM binding z-score [7] | PBM binding z-score [8] | PBM binding z-score [9] | PBM binding z-score [10] | PBM binding z-score [11] | PBM binding z-score [12] | PBM binding z-score [13] | PBM binding z-score [14] | PBM binding z-score [15] | PBM binding z-score [16] | PBM binding z-score [17] | PBM binding z-score [18] | PBM binding z-score [19]
CGAATTAGGTCAAAGGACAGTGAAAGGCGACGTA | 4.51 | 3.08 | 0.314 | 2.23 | 0.106 | 6.11 | 9.47 | 8.69 | 8.66 | 9.34 | 8.15 | 7.88 | 2.44 | 2.21 | 1.46 | 0.358 | 2.87 | 0.296 | 4.18
ATATGTAGGTTAAGGTCATTCAGAAAGTAGGGAA | 5.54 | 5.3 | 3.85 | 4.59 | 1.75 | 5.54 | 8.49 | 6.99 | 5.28 | 7.39 | 7.09 | 7.46 | 2.29 | 3.37 | 4.99 | 3.21 | 4.73 | 2.27 | 4.35
CGAACTAGGTCACCCGGACAGTGAAGAGGTTGGA | 3.91 | 2.15 | 0.102 | 1.65 | 0.00893 | 4.76 | 8.61 | 6.77 | 4.46 | 6.25 | 8.23 | 8.41 | 0.442 | 2.42 | 1.55 | 0.0197 | 2.64 | 0.174 | 4.22
CGAACTAGGTCCAAGGACAGTGAAAGGCGACGTA | -0.44 | -0.748 | -0.421 | -0.931 | -1.24 | 0.459 | 1.53 | 2.19 | 0.583 | 1.69 | 0.968 | 1.2 | -0.593 | -0.32 | -0.326 | -0.337 | -0.0342 | -0.625 | 0.398
ATACGTAGGTTAGGGTCATTCAGAAAGTAGGGAA | 4.93 | 3.99 | 1.16 | 4.2 | 1.26 | 4.88 | 2.96 | 3.41 | 1.32 | 2.77 | 0.761 | 2.44 | 0.669 | 3.09 | 4.27 | 1.89 | 4.85 | 1.86 | 3.39
CGAACTAGGTCACCAGGACAATGAAGAGGTTGGA | 3.54 | 2.55 | 0.00967 | 1.74 | 0.0583 | 5.41 | 8.69 | 6.83 | 4.53 | 6.43 | 7.84 | 9.01 | 1.88 | 1.94 | 1.49 | 0.22 | 2.43 | 0.0185 | 4.21
